Data as given in PubChem BioAssay AID720504 (National Center for Advancing Translational Sciences (NCATS), 2013).
Screen size: about 360,000 compounds; about 10,000 (2.8%) were called active. Inconclusive results (about 4%) are left out. Calls come from the whole dose curve; as a rule, active = well fitted inhibition curve with a large enough effect; inconclusive = small, poorly fitted or top-dose-only effect; inactive = flat fitted curve, though single readings scatter. Shown is part of a subset that was picked to be rich in actives.

target: Serine/threonine-protein kinase PLK1 (Homo sapiens) (UniProt P53350); experiment: qHTS for Inhibitors of PLK1-PDB (polo-like kinase 1 - polo-box domain): Primary Screen; details: Plk1 PBD binding of FITC phosphopeptide, fluorescence polarization; note: nearly all actives have a fitted effect of over 65% in size; for max response, negative = inhibition: series mostly up to about 57 µM
% is set by controls: 0 for no effect and ±100 for the full control effect; potency is the fitted concentration of half-maximal effect.

Sequence of Serine/threonine-protein kinase PLK1 (Homo sapiens) (P53350 whole entry, looked up, the tested form may be a part): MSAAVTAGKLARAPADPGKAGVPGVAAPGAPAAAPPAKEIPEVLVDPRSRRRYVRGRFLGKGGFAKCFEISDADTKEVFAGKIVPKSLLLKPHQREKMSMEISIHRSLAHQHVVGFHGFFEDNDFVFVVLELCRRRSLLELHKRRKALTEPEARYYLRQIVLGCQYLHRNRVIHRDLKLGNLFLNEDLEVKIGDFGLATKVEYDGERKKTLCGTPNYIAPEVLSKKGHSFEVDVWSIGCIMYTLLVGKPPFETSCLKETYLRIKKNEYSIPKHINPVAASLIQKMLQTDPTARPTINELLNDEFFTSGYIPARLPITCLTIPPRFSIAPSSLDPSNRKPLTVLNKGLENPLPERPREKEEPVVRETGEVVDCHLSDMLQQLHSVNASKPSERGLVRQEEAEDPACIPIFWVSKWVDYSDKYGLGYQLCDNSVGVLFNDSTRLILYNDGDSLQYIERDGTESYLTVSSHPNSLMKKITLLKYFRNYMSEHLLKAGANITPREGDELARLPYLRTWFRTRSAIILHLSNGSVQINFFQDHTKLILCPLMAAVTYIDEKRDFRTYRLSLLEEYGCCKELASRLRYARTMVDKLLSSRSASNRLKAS

SMILES	max response, negative = inhibition	Potency
O=C(OCc1ccc([N+](=O)[O-])cc1)C1CC(=O)N(Cc2ccccc2Cl)C1 (stereo not drawn)		29.9 µM (active)
Cc1cc(C)c([N+](=O)[O-])cc1-c1ccc(/C=N/NC(=O)c2nonc2N)o1	0.266% (inactive)	
COc1ccc(CCNC(=O)CN(c2ccccc2)S(=O)(=O)c2ccccc2)cc1	-1.56% (inactive)	
COC(=O)[C@]12CCCCC=C1N(Cc1ccc3c(c1)OCO3)C(=O)[C@H](CC(=O)N1CCOCC1)C2	-9.01% (inactive)	
CCCCc1nnc(NC(=O)CSc2nc(C)cc(=O)[nH]2)s1	-4.5% (inactive)	
NC(=O)C1(N2CCCCC2)CCN(C(=S)Nc2ccc(Cl)cc2)CC1	1.24% (inactive)	
CCc1nc2ccc(C(=O)NCCNC(C)=O)cn2c1N(CC)Cc1cccc(Br)c1	-0.869% (inactive)	
O=C(c1ccccc1F)N1CCN(S(=O)(=O)c2ccc(Br)cc2)CC1	-0.788% (inactive)	
N#Cc1ccc(/C=C2\CCn3c2nc2cc(C(=O)O)ccc2c3=O)cc1	-8.35% (inactive)	
CC1(C)OC(=O)C2=C(C[C@@H](C3CC3)O[C@H]2c2ccc(Cl)cc2)O1	-2.8% (inactive)	
COc1cccc(CSc2nc3nc(C)cc(C)n3n2)c1	-14.8% (inactive)	
O=C(CSc1ncn[nH]1)Nc1ccc(Br)cc1Br	-1.62% (inactive)	
O=C(NC(=S)Nc1ccc(NC(=O)c2cccs2)cc1)c1ccc([N+](=O)[O-])cc1	-4.47% (inactive)	
Cc1nc2c(OCc3cccc(Cl)c3)cccn2c1N(C)CC1CC1	-10.4% (inactive)	
O=S1(=O)CC(N2CCC(Cc3ccccc3)CC2)CN1Cc1ccccc1 (stereo not drawn)	-4.73% (inactive)	
O=C(NC(c1ccc(-c2ccccc2)cc1)c1cnccn1)C1CCN(CCOc2ccc(Cl)cc2Cl)CC1 (stereo not drawn)	-2.44% (inactive)	
CC12CN(Cc3ccccc3)CC(C)(CN(Cc3ccccc3)C1)C2=NO		5.32 µM (active)
Cc1ccc(S(=O)(=O)N(CCc2ccccc2)c2ccc3c(c2)C2CC3CCN2C(=O)OCc2ccccc2)cc1 (stereo not drawn)	-9.82% (inactive)	
CCN=C1SC(CC(=O)Nc2ccc(C)cc2)C(=O)N1CC (stereo not drawn)	-1.27% (inactive)	
CC(C)Oc1ccc(Cc2n[nH]c(=S)n2Cc2ccccc2)cc1Cl		16.8 µM (active)
CC(C)(C)NS(=O)(=O)c1ccc(NC(=O)NC2CCCCC2)cc1	-9.85% (inactive)	
CCCNC(=S)N1CCC(NC(=O)c2ccc(OC)cc2)CC1	-7.7% (inactive)	

SMILES	max response, negative = inhibition	Potency
O=C(Nc1nc(-c2ccco2)c(-c2ccco2)s1)c1ccco1	-24.5% (inactive)	
Cc1cccc(-n2c(N)c(C(=O)N3CCN(C)CC3)sc2=S)c1		1.89 µM (active)
CCc1nc2c(=O)[nH]cnc2o1	-1.77% (inactive)	
Cc1nc2ccc(NC(=O)c3cccc(S(=O)(=O)N4CCOCC4)c3)cc2s1	-2.09% (inactive)	
COc1ccc(-n2c(-c3ccc(Cl)cc3)n[nH]c2=S)c(OC)c1	-18.3% (inactive)	
Cc1ccc([C@H]2C[C@H](O)[C@@H](n3cc(COC(=O)c4ccccc4)nn3)CN2CC2CCCCC2)cc1	7.82% (inactive)	
CCOC(=O)CNc1nc(Cl)nc(Nc2ccccc2)n1		21.2 µM (active)
CCN(C(=O)CN1CCN(Cc2ccccc2)CC1)c1c(N)n(Cc2ccccc2)c(=O)[nH]c1=O		23.8 µM (active)
CCc1c(C)[nH]c(=S)c(C#N)c1C		29.9 µM (active)
COc1ccc(CC(N)c2csc(NC(=O)Cc3ccccc3)n2)cc1 (stereo not drawn)	-4.52% (inactive)	
OC(c1ccc(F)cc1)c1ncc(-c2cccc(C(F)(F)F)c2)[nH]1 (stereo not drawn)	1.19% (inactive)	
CC(=O)c1cccc(NC(=S)N2CCCC2)c1	-6.15% (inactive)	
CCc1nc2c(OCc3cccc(OC)c3)cccn2c1N(C)C(=O)C(C)C	-12% (inactive)	
CC(C)(C)c1ccc(C(=O)CSc2ncn[nH]2)cc1		20 µM (active)
COc1ccc(C(CNC(=O)c2ccc(OCc3cscn3)cc2)N2CCCC2)cc1 (stereo not drawn)	3.78% (inactive)	
Cc1ccc(C(=O)NC(=S)Nc2ccc(N3CCOCC3)cc2)cc1	-12.8% (inactive)	
CCc1nc2ccc(C(=O)NC3CCN(Cc4ccccc4)CC3)cn2c1N(C)CCN1CCOCC1	-5.14% (inactive)	
O=C(Nc1ccccc1[N+](=O)[O-])C1C(c2ccccc2)=C1c1ccccc1	0.94% (inactive)	
CCOC(=O)c1sc(NC(=O)CSc2nc(C)cc(C(F)(F)F)n2)c(C#N)c1C		2.99 µM (active)
CCn1c(SCC(=O)c2ccc(Cl)s2)nnc1-c1cccs1	-17.2% (inactive)	
O=S(=O)(Nc1ccc2nc(N3CCOCC3)sc2c1)c1ccccc1	-10.1% (inactive)	
O=C(NCCCCCCCCCNC(=O)C(F)(F)F)C(F)(F)F	-1.31% (inactive)	

SMILES	max response, negative = inhibition	Potency
CC1=C/C(=N\OS(=O)(=O)c2ccccc2)C=CC1=O		1.26 µM (active)
CN(C(=O)COC(=O)c1cc(-c2ccco2)nc2ccccc12)C1CCS(=O)(=O)C1 (stereo not drawn)		18.9 µM (active)
CC(OC(=O)C1CC(=O)N(Cc2ccccc2)C1)C(=O)Nc1ccccc1[N+](=O)[O-] (stereo not drawn)	-3.81% (inactive)	
CC1(C(=O)NS(=O)(=O)c2cccc(F)c2)CCN1C(=O)Cc1ccc(Cl)cc1Cl (stereo not drawn)	1.99% (inactive)	
CN(C)C(CNC(=O)c1cccc(S(=O)(=O)N2CCc3ccccc3C2)c1)c1ccccc1 (stereo not drawn)	-5.08% (inactive)	
CC(C)(C)c1nnc(NC(=O)C2c3ccccc3Oc3ccccc32)s1		2.67 µM (active)
O=C1Nc2ccc(Br)cc2/C1=N/N=C/C1=C(N2CCOCC2)C(=C\c2ccccc2)/CC1	-6.57% (inactive)	
COc1ccc(NS(=O)(=O)c2ccc3oc(SCC(N)=O)nc3c2)cc1	-0.392% (inactive)	
CC(=O)Nc1ccc2c3c(ccc([N+](=O)[O-])c13)CC2	-1.77% (inactive)	
COc1cc(C=C(OC(C)=O)c2ccc3c(c2)OCO3)cc(OC)c1OC	-7.84% (inactive)	
O=C(CNc1ccc(F)cc1F)NC(=O)NCc1ccco1	-20.1% (inactive)	
CCCc1[nH]nc2c1C(c1ccc(Br)s1)C(C#N)=C(N)O2 (stereo not drawn)		23.8 µM (active)
O=C(c1ccc(Cl)c(Cl)c1)N1CCCC1	-20.7% (inactive)	
C=CCNC(=O)CCCC(=O)NCC=C	2.64% (inactive)	
CC(C)c1ccc(C(=O)OC2CCOC2=O)cc1 (stereo not drawn)	-4.1% (inactive)	
CN(CCO)C(=O)c1nc[nH]c1C(=O)N(C)Cc1ccccc1	-6.79% (inactive)	
CC(=O)O[C@H]1c2ccccc2-c2ccccc2[C@@H]1OC(C)=O	1.29% (inactive)	
Cc1ccc(NC(=O)COC(=O)CN2CCSC2=O)cc1F	3.55% (inactive)	
CCOc1ccc(Cl)cc1-c1cc(C(=O)NCc2cccs2)[nH]n1	-0.638% (inactive)	
O=C(C(=O)N1CCC(c2ccccc2)CC1)c1ccccc1	3.91% (inactive)	
CN1CCN(C(=O)c2ccc(-c3ccc(Br)cc3)o2)CC1	-2.57% (inactive)	
Cc1cc(N2C(=O)C(=O)/C(=C(/O)c3ccccc3)C2c2cccc(Br)c2)no1 (stereo not drawn)	-15% (inactive)	

SMILES	max response, negative = inhibition	Potency
O=C(NCc1cccnc1)c1cc(C2CCCCN2C(=O)CCc2ccccc2)on1 (stereo not drawn)	-11.3% (inactive)	
COC(=O)[C@@]12C[C@@H](CC(=O)N3CCCCC3)C(=O)N(Cc3ccc4c(c3)OCO4)C1=CCC(C)(C)C2	2.15% (inactive)	
C=CCOc1ccc(/C=N/n2cncn2)cc1OC	-1.5% (inactive)	
CCn1cc(/C=C(\NC(=O)c2ccc(C)cc2)C(=O)NCCN2CCOCC2)c2ccccc21		26.7 µM (active)
CC(C)(C)c1cc(CN2CCN(CCC#N)CC2)cc(C(C)(C)C)c1O		8.44 µM (active)
CCCCCCC(O)(CCN1CCCCC1)c1ccccc1 (stereo not drawn)		29.9 µM (active)
CCC(=O)Nc1sc(C(=O)N2CCCCC2)c(C)c1C#N	0.524% (inactive)	
COc1cccc(/C=C2\SC(=S)N(CCCC(=O)N3CCOCC3)C2=O)c1	-2.08% (inactive)	
CS(=O)(=O)c1ccc(C(=O)NNC(=O)c2cccs2)cc1	-0.622% (inactive)	
COC(=O)C1=C(C)N(C)C(=S)NC1c1ccccc1 (stereo not drawn)	-7.92% (inactive)	
CC(=O)Nc1cccc(/C(C)=N/NC(=O)c2c(-c3ccccc3Cl)noc2C)c1	-10.9% (inactive)	
Cc1ccc(-c2ccc(CN3C(C(C)C)C(=O)N(Cc4cn(CCC5OCCCO5)nn4)CCS3(=O)=O)cc2)cc1 (stereo not drawn)	-2.35% (inactive)	
Cn1c(SCC(=O)Nc2nccs2)nnc1-c1cccnc1	-6.93% (inactive)	
Cc1cc2c(cc1C)N1C(=O)c3cc4ccccc4cc3NC(=O)C1C(=O)N2 (stereo not drawn)	-4.16% (inactive)	
O=C(C1CCN(S(=O)(=O)c2cnc[nH]2)CC1)N1CCN(Cc2ccc3c(c2)OCO3)CC1		2.99 µM (active)
OCC[C@H]1C[C@@H](O)[C@H](O)[C@]2(OCCCc3ccccc32)O1	-6.7% (inactive)	
CCCCCCN1CCN(C2CN(Cc3cn(Cc4ccc(F)cc4)nn3)S(=O)(=O)C2)CC1 (stereo not drawn)	3.67% (inactive)	
Cn1c(=O)[nH]c(=O)c2c1[nH]c(=S)n2Cc1ccccc1		23.8 µM (active)
Oc1ccccc1N1CCN(c2ncnc3sc(-c4ccccc4)cc23)CC1		15 µM (active)
COc1cccc(-c2cnc3c(NC(C)=O)cc(-c4cc(F)ccc4OC)cn23)c1	-5.58% (inactive)	
Cc1ccc2nc(SCc3nnc(-c4ccccc4[N+](=O)[O-])o3)c(C#N)cc2c1	-9% (inactive)	
Cc1[nH]c2ccccc2c1C(=O)C(=O)NCc1nnnn1-c1cccc(F)c1	-8.15% (inactive)	
